Bioassay records deposited in PubChem BioAssay by National Center for Advancing Translational Sciences (NCATS).
Sfp PPTase inh = blocks B. subtilis Sfp PPTase activity | 3.5% of 310,000 active | AID 1490 | Biochemical Sfp PPTase activity, qHTS | Q9F4F7 | Potency, µM, most hits filed as inhibitors;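 further: the enzyme is Sfp with the accession as filed and its product quenches rhodamine fluorescence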
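After 15 min at room temperature with compound, 15 nM Sfp received 5 uM rhodamine-CoA plus 12.5 uM BHQ-2-ybbR (50 mM Hepes pH 7.6, 10 mM MgCl2). Rate came from the fluorescence difference over 30 min, ex 525/em 598 nm.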
VP16 counter = inhibits Gal4-VP16 luciferase reporter, ROR gamma counter-screen; Potency, µM (top dose mostly 53.6 µM), usual class: inhibitors; Drosophila S2 Gal4-VP16 UAS-luciferase, luminescence, 20 h; AID 2546; 3.5% of 310,000 active;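 further: Gal4-VP16 expression switched on by copper sulfate through the metallothionein promoter; nearly all actives have a fitted effect of over 50% in size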
RORgamma inh = blocks mouse ROR gamma transcriptional activity. 5.4% of 310,000 active. Drosophila S2 Gal4-RORgamma UAS-luciferase reporter, 20 h. Potency, µM (titrated, usually from 53.6 µM), most hits filed as inhibitors; further: nearly all actives have a fitted effect of over 60% in size
Target sequence (P51450 whole entry, looked up, the tested form may be a part): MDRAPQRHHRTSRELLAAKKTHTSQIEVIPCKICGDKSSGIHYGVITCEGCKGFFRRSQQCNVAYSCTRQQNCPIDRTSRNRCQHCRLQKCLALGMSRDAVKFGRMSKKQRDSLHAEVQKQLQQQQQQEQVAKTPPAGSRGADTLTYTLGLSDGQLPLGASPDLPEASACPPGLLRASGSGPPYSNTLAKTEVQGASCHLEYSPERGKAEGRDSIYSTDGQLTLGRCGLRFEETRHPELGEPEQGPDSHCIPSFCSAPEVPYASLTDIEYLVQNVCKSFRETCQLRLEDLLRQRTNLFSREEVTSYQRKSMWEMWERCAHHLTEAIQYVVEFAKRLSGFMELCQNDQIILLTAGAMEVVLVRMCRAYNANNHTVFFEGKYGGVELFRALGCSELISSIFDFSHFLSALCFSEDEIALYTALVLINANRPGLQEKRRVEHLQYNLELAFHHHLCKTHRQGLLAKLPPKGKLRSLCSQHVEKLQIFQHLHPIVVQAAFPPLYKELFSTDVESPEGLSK
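Schneider cells (Drosophila), stable Gal4 DBD–ROR gamma + UAS-luc; 1 hr cmpd preincubation; Cu2+ induction 700 uM final; 20 hr ambient; luminescence.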
ALDH1A1 block = ALDH1A1 (human) enzyme inhibition | P00352 | Purified ALDH1A1, NADH fluorescence, propionaldehyde substrate | Potency, µM (highest dose often 75.3 µM), usual class: inhibitors | 7.3% of 220,000 active; active means well fitted inhibition curve with a large enough effect, not every such curve was filed as active; inconclusive means small, poorly fitted or top-dose-only effect, or another doubt; inactive means no such curve, though single readings can be large or run the other way
PLK1 PBD block = blocks phosphopeptide binding to human PLK1 polo-box domain. 2.8% of 360,000 active. Potency, µM, most hits filed as inhibitors. P53350. Plk1 PBD binding of FITC phosphopeptide, fluorescence polarization; further: series mostly up to about 57 µM; nearly all actives have a fitted effect of over 65% in size
A number is an active result; i = inactive; ? = inconclusive; nt = no result shown; [ ] = remark or other dose. Rows were chosen to be rich in hits. Some 12% of all compounds tested hit in one or more screens of this group. Unless noted, the call rests on the fitted dose curve; in most records, active means well fitted curve in the direction sought with a large enough effect; inconclusive means small, poorly fitted or top-dose-only effect, or another doubt; inactive means no such curve, though single readings can be large; an effect the other way counts as inactive or inconclusive.

SMILES | Sfp PPTase inh | VP16 counter | RORgamma inh | ALDH1A1 block | PLK1 PBD block
Oc1ccc(-c2n[nH]c(=S)n2Cc2ccccc2)cc1 | i | nt | i[0.365 µM] | 20µM | i
S=C(NC12CC3CC(CC(C3)C1)C2)N1CCCC1 | i | ? | 14.1µM | i | i
c1ccc2c(c1)Cn1nnnc1-2 | i | i | i | i | i
Cc1ccc(C2C(C(=O)c3cccs3)=C(O)C(=O)N2CCN2CCOCC2)o1 (configuration not stated) | ? | i | i | 17.8µM | i
Cc1cccc(CNc2ncncc2-c2cccc(NS(C)(=O)=O)c2)c1 | i | i | i | ? | nt
Cc1nc(NCc2cccnc2)c2c3c(sc2n1)CCCC3 | i | i | ? | i | i
O=C(Cc1ccc(NC(=O)C2CCN(C(=O)C3CCCC3)CC2)cc1)Nc1cccc(C(=O)N2CCCCC2)c1 | nt | nt | nt | nt | i
CCc1ccc([C@@H]2CC=C(C(=O)O)[C@H](c3cccc(Cl)c3)N2S(=O)(=O)c2ccc(C)cc2)cc1 | nt | nt | nt | nt | 21µM
O=C(OCc1ccccc1)N1CCN(C(c2ccnc3ccccc23)c2nnnn2-c2ccc3c(c2)OCCO3)CC1 (configuration not stated) | nt | nt | nt | nt | i
CNC(=S)/N=C(\Nc1ccc(C)cc1)c1ccccc1 | 7.08µM | 15.8µM | 2.51µM | nt | i
CCSc1nc2cc(S(=O)(=O)N3CCOCC3)ccc2o1 | nt | nt | nt | nt | 3µM
Cc1cc(C(=O)N/N=C2\CC(=O)CC(C)(C)C2)c(C)n1-c1ccc(F)cc1 | i | i | i | 28µM | i
COCCn1c(=S)[nH]c2sc3c(c2c1=O)CCC(C)C3 (configuration not stated) | i | 1.26µM | 1.12µM | nt | ?
Cc1nn(C)c(=S)n1-c1ccc(Cl)cc1 | i | i | i | i | i
COc1cccc(NC(=O)N(C)C[C@H]2OCc3cn(nn3)CCCC(=O)N([C@@H](C)CO)C[C@@H]2C)c1 | nt | nt | nt | nt | i
CCCCNC(=O)c1nc(-c2cccnc2OC)oc1-c1ccc(Cl)cc1 | nt | nt | nt | nt | i
CCc1nc2c(OCCn3cccc3)cccn2c1N(C)C(=O)C1CC1 | nt | nt | nt | nt | i
CCCS(=O)(=O)NC(=O)C1(C)CCCN(C(=O)c2cccc(C(F)(F)F)c2)C1 (configuration not stated) | nt | nt | nt | nt | i
COc1ccc(Cl)cc1S(=O)(=O)N1CCN=C1c1ccccc1 | i | i | i | nt | i
O=C(NC(=S)Nc1ccccc1[N+](=O)[O-])c1ccccc1Cl | i | ? | 3.98µM | nt | i
Cc1c(C(=O)N/N=C/c2ccc(N(C)C)cc2)[nH]c2ccc(Cl)cc12 | i | ? | 6.3µM | ? | i
Cc1cc(-n2c(C)cc(C(=O)CCl)c2C)no1 | i | ? | 6.31µM | 1µM | 13.4µM
O=S(=O)(c1ccccc1Br)N(CC(O)COCc1ccccc1)C1CC1 (configuration not stated) | nt | nt | nt | nt | i
Cc1sc2ncnc(NCc3ccccc3)c2c1C | i | 17.8µM | i | i | i
CNc1cnc(-c2cccc(C(=O)N3CCOCC3)c2)cn1 | nt | nt | nt | nt | i
SMILES | Sfp PPTase inh | VP16 counter | RORgamma inh | ALDH1A1 block | PLK1 PBD block
COc1cccc(C(=O)N2CCC(C(=O)NCc3ccco3)CC2)c1 | i | i | i | nt | i
COC(=O)c1cccc(NC(=O)c2cc(OC)c(OC)c(OC)c2Br)c1 | i | i | i | 40µM | i
CNC1(c2nnnn2-c2ccccc2C)CCOC(C)(C)C1 (configuration not stated) | i | i | i | nt | 15µM
O=c1c(-c2cc(F)cc(F)c2)nc2cnc(N3CCNCC3)nc2n1-c1ccccc1 | i | i | i | ? | nt
Cc1cnc(C)c(Nc2nc(C(N)Cc3ccc(Cl)cc3)cs2)n1 (configuration not stated) | nt | nt | nt | nt | i
Cc1ccc(NC(N)=S)cc1C | i | ? | ? | i | i
COc1ccc(Cl)cc1NC(=O)C/C(C)=N/NC(=O)CCc1ccccc1 | i | i | ? | nt | i
COC(=O)C1CSc2[nH]c(=O)sc2C1c1ccc(O)c(OC)c1 (configuration not stated) | 56.2µM | i | i | 2.51µM | ?
CN1CCN(c2ncc3nc(-c4cccs4)c(=O)n(Cc4cccs4)c3n2)CC1 | ? | ? | 12.6µM | ? | nt
COCc1cc(=O)n2[nH]c(C)c(-c3ccc(Cl)cc3)c2n1 | nt | nt | nt | nt | i
N/C(=N\OC(=O)c1ccc(Br)o1)c1ccccn1 | i | i | 11µM | i | i
